We go through 20 compounds from PubChem BioAssay.

A short description of experiment [1]: antimalarial activity against Dd2 strain (AID 2302;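 active = growth inhibition above 50% at the single 2 µM test dose, taken to imply half-maximal potency below 2 µM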;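 note: 0% = DMSO untreated growth and 100% = chloroquine plus artemisinin killed control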). The following applies: P. falciparum Dd2 in RBCs, LDH growth readout, 72 h; at 2 µM; hits give high values.
A short description of experiment [2]: human hepatoma cell viability loss – ATP luminescence, cytotoxicity control for P. falciparum antimalarial project, primary screen (AID 2303;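 active = inhibition above 50%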;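 note: 0% = DMSO wells and 100% = digitonin-killed cells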). The following applies: HepG2 viability, 24-48 h, at 10 µM, hits give high values.
For experiment [3], the target named is L-lactate dehydrogenase (Plasmodium falciparum (isolate CDC / Honduras)) (UniProt Q27743). Nature of the experiment: PfLDH activity inhibition – cell lysate, 3D7 strain, counter-screen for P. falciparum growth inhibition project (AID 2304).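 Note: 0% = vehicle and 100% = reference inhibitor.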 The following applies: P. falciparum 3D7 crude extract, LDH APAD/NBT absorbance; at 2 µM; hits give high values.
Experiment [4] in a line: inhibition of 3D7 malaria parasite growth – strain 3D7 (AID 2306).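 Note: 0% = DMSO wells and 100% = chloroquine plus artemisinin control wells.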 The settings on record: P. falciparum 3D7 erythrocytic growth, LDH absorbance, 72 h; at 2 µM; hits give high values.
The target of experiment [5] is Calcium-dependent protein kinase 1 (Plasmodium falciparum (isolate 3D7)) (UniProt P62344). Nature of the experiment: PfCDPK1 kinase inhibitors, biochemical, TCAMS library (AID 1159585; cut-off not given, nearly all actives have IC50 up to about 0.98 µM;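 note: inhibitors leave more ATP so luminescence rises with inhibition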). The following applies: recombinant PfCDPK1, Kinase-Glo ATP depletion luminescence. In general terms: Kinase-Glo reads ATP consumption through a luciferase reaction.
Experiment [6] addresses Plasmodium falciparum protein kinase 6 (PK6, PF3D7_1337100) (UniProt Q8IDW1). Nature of the experiment: PfPK6 kinase inhibitors, biochemical, TCAMS library (AID 1159586). The settings on record: recombinant PfPK6, Kinase-Glo ATP depletion luminescence.
For experiment [7], the target named is Protein kinase 7 (PK7), Plasmodium falciparum 3D7 (PF3D7_0213400) (UniProt Q7YTF7). Nature of the experiment: inhibition of Plasmodium PK7 catalytic activity – biochemical, TCAMS antimalarial set, Kinase-Glo luminescence (AID 1159587). The settings on record: recombinant PfPK7, Kinase-Glo ATP depletion luminescence.
In experiment [8] the target is Calcium-dependent protein kinase 4 (Plasmodium falciparum (isolate 3D7)) (UniProt Q8IBS5). Nature of the experiment: PfCDPK4 kinase inhibitors, biochemical, TCAMS library (AID 1159588; cut-off not given, nearly all actives have IC50 up to about 0.91 µM). The settings on record: recombinant PfCDPK4, Kinase-Glo ATP depletion luminescence.

Values without a mark were called inactive. For some of these results: Entries with a potency or affinity are not part of this list. The source made the active and inactive calls. Unless noted, the rule behind the calls is not given here.

Sequence of L-lactate dehydrogenase (Plasmodium falciparum (isolate CDC / Honduras)) (Q27743 whole entry, looked up): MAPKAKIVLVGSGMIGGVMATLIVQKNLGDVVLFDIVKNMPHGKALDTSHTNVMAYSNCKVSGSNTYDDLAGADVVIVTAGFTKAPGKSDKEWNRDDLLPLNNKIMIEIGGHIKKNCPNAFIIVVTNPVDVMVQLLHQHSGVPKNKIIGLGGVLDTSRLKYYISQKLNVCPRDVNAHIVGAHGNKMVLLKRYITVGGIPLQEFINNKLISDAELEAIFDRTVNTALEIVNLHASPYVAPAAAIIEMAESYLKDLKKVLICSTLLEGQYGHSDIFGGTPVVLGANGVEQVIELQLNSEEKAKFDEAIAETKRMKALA
Sequence of Plasmodium falciparum protein kinase 6 (PK6, PF3D7_1337100) (Q8IDW1 1-305): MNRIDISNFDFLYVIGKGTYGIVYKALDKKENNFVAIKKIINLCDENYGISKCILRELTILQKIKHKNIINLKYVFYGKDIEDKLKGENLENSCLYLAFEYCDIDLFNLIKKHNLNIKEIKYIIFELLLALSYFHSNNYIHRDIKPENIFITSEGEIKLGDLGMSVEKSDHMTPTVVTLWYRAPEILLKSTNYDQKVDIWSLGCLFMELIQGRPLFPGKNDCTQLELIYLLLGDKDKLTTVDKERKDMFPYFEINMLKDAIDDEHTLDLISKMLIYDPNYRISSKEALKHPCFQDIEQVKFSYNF
Sequence of Calcium-dependent protein kinase 1 (Plasmodium falciparum (isolate 3D7)) (P62344 whole entry, looked up): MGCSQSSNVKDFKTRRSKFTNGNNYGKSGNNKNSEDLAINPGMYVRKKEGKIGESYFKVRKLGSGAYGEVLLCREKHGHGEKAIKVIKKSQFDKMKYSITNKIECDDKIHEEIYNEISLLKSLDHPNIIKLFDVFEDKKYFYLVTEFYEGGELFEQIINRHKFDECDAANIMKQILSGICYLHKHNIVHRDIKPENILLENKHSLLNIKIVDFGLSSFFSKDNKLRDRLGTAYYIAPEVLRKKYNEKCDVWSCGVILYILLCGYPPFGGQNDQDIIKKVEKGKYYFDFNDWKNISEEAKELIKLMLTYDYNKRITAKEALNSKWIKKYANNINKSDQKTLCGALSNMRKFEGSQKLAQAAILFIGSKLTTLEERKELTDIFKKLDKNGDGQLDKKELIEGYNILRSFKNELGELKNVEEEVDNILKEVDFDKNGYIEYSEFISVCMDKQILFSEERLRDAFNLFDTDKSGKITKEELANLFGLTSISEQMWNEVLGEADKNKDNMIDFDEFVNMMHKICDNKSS
Sequence of Protein kinase 7 (PK7), Plasmodium falciparum 3D7 (PF3D7_0213400) (Q7YTF7 1-343): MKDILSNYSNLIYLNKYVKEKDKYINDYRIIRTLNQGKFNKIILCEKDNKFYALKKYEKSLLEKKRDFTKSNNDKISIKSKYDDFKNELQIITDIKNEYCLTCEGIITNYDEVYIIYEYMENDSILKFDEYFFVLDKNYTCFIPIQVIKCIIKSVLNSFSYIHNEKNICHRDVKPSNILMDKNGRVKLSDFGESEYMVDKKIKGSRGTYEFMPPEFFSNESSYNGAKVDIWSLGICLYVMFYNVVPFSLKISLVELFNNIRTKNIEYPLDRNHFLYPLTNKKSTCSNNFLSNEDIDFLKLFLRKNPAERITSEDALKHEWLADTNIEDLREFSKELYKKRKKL
Sequence of Calcium-dependent protein kinase 4 (Plasmodium falciparum (isolate 3D7)) (Q8IBS5 whole entry, looked up): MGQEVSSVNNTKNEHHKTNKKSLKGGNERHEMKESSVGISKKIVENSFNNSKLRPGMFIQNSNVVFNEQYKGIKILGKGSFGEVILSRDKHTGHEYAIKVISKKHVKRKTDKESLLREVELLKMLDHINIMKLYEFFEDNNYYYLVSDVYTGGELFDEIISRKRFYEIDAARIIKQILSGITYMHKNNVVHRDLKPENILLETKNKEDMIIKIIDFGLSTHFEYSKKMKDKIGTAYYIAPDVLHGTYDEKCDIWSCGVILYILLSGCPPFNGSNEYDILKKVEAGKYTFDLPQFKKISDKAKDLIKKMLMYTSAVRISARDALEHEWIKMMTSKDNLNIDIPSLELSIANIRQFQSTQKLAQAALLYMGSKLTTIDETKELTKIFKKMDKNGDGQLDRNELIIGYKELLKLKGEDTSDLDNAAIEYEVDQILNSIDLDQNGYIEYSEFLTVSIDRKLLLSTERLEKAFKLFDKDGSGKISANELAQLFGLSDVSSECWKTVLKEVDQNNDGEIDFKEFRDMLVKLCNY

On to `CCc1ccc(OCCCON2C(N)=NC(N)=NC2(C)C)cc1`, for which the growth inhibition in experiment [1] and in experiment [4] was 95% (active) in each case. Further, the inhibition (as a rule, the change of the read-out against control, counted positive when it falls) in experiment [2] was 64% (active); in experiment [3], -8%. The outcome in experiment [5], in experiment [6], in experiment [7] and in experiment [8] was inactive.
In the case of `C=CCc1cccc(CN2CCC(c3cc(=O)[nH]c(-c4ccccn4)n3)CC2)c1O`, the growth inhibition was 75% (active) in experiment [1] and 91% (active) in experiment [4]. The inhibition in experiment [2] is 46%; in experiment [3], -2%. In addition, the outcome in experiment [5], in experiment [6], in experiment [7] and in experiment [8] was inactive.
For the compound `Cc1ccc(C2(C)CC(C)(C)N(C(=O)COc3ccc4ccccc4c3)c3ccccc32)cc1` (stereo not given), the values for the growth inhibition in experiment [1] and in experiment [4] were 98% (active) and 100% (active), respectively. Moreover, the inhibition is 0% in experiment [2] and -2% in experiment [3]. Besides, the result in experiment [5], in experiment [6], in experiment [7] and in experiment [8] was inactive.
`Fc1ccc2nc(-c3ccc(-c4ccc(CNCc5ccccc5)cc4)cc3)[nH]c2c1`: the growth inhibition is 94% (active) in experiment [1] and 101% (active) in experiment [4]. Moreover, the figures for the inhibition in experiment [2] and in experiment [3] were 35% and -4%, respectively. The outcome in experiment [5], in experiment [6], in experiment [7] and in experiment [8] was inactive.
In the case of `O=C(NCc1ccccc1S(=O)c1ccccc1CO)C(F)(F)F` (stereo not given), the growth inhibition in experiment [1] is 2%; in experiment [4] it was 98% (active). Also, the inhibition in experiment [2] was 50% (active); in experiment [3], 0%. Also, the outcome in experiment [5], in experiment [6], in experiment [7] and in experiment [8] was inactive.
As for `O=c1[nH]c(NCCCNCc2cc3c(Cl)cc(Cl)cc3[nH]2)nc2ccccc12`, the growth inhibition was 4% in experiment [1] and 91% (active) in experiment [4]. The results for the inhibition in experiment [2] and in experiment [3] were 10% and -3%, respectively. In addition, the outcome in experiment [5], in experiment [6], in experiment [7] and in experiment [8] was inactive.
Consider `COc1ccc(C2CC(=O)C3=C(C2)NC(C)=C(C(=O)OC2CCCC2)C3c2cccc(O)c2)cc1OC` (stereo not given), for which the growth inhibition in experiment [1] was 98% (active); in experiment [4], 101% (active). Moreover, the inhibition in experiment [2] was 8%; in experiment [3], -1%. Also, the outcome in experiment [5], in experiment [6], in experiment [7] and in experiment [8] was inactive.
For `O=C(N[C@@H](CC1CCCCC1)C(=O)NC1CC1)c1ccc(O)c(-c2cccc(C(F)(F)F)c2)c1`, the growth inhibition in experiment [1] is 47%; in experiment [4], 99% (active). Further, the inhibition in experiment [2] is -5%; in experiment [3], -4%. Moreover, the outcome in experiment [5], in experiment [6], in experiment [7] and in experiment [8] was inactive.
As to `O=C(Nc1ccc(-c2nc3ccccc3[nH]2)cc1)c1ccc(Cl)c([N+](=O)[O-])c1`, the growth inhibition in experiment [1] is 4%; in experiment [4], 99% (active). Besides, the inhibition was 6% in experiment [2] and 1% in experiment [3]. In addition, the result in experiment [5], in experiment [6], in experiment [7] and in experiment [8] was inactive.
Take `CCN(CCCN1CCCCC1)c1cc(C)nc(Nc2ccc(C)cc2C)n1`: the growth inhibition was 35% in experiment [1] and 91% (active) in experiment [4]. Further, the results for the inhibition in experiment [2] and in experiment [3] were 33% and 6%, respectively. In addition, the outcome in experiment [5], in experiment [6], in experiment [7] and in experiment [8] was inactive.
As for `O=C(N[C@@H](CC1CCCCC1)C(=O)NC1CCCCC1)c1ccc(O)c(-c2cccc(C(F)(F)F)c2)c1`, the growth inhibition in experiment [1] is 95% (active); in experiment [4], 100% (active). The inhibition was -7% in experiment [2] and -1% in experiment [3]. Besides, the outcome in experiment [5], in experiment [6], in experiment [7] and in experiment [8] was inactive.
Consider `Cc1cccc(-c2nn(-c3ccccc3)c3[nH]c(=O)c(CN4CCSCC4)cc23)c1`, for which the growth inhibition in experiment [1] and in experiment [4] was 98% (active) each time. For the same compound, the inhibition in experiment [2] is -3%; in experiment [3], 0%. Further, the result in experiment [5], in experiment [6], in experiment [7] and in experiment [8] was inactive.
Turning to `Cc1ccc(-n2c(Sc3ncnc4sccc34)nnc2N2CCCC2)cc1`, the figures for the growth inhibition in experiment [1] and in experiment [4] were 100% (active) and 99% (active), respectively. The inhibition in experiment [2] was 0%; in experiment [3], -3%. For the same compound, the outcome in experiment [5], in experiment [6], in experiment [7] and in experiment [8] was inactive.
As for `COc1cc(N)cc2sc(N)nc12`, the growth inhibition in experiment [1] and in experiment [4] was 99% (active) each time. Also, the inhibition is 0% in experiment [2] and -2% in experiment [3]. For the same compound, the outcome in experiment [5], in experiment [6], in experiment [7] and in experiment [8] was inactive.
With `Cc1cc(NC(=O)Nc2cccc(C#N)c2)c2ccccc2n1`, the growth inhibition is 82% (active) in experiment [1] and 100% (active) in experiment [4]. Besides, the inhibition in experiment [2] is 17%; in experiment [3], -1%. In addition, the result in experiment [5], in experiment [6], in experiment [7] and in experiment [8] was inactive.
On to `O=C1COc2ccccc2N1C/C=C(\CN1CCC(c2ccccc2)CC1)c1cc(Cl)cc(Cl)c1`, for which the values for the growth inhibition in experiment [1] and in experiment [4] were 72% (active) and 91% (active), respectively. In addition, the inhibition in experiment [2] is 14%; in experiment [3] it was -4%. For the same compound, the outcome in experiment [5], in experiment [6], in experiment [7] and in experiment [8] was inactive.
Regarding `O=C(NC1CC1)c1ccc(N2CCC(Oc3ccc(F)cc3)CC2)nc1`, the growth inhibition in experiment [1] is 79% (active); in experiment [4], 89% (active). Also, the inhibition in experiment [2] was -2%; in experiment [3] it was -1%. For the same compound, the outcome in experiment [5], in experiment [6], in experiment [7] and in experiment [8] was inactive.
In the case of `CCc1cc(NC(=O)Nc2ccnc3ccccc23)ccc1OC`, the growth inhibition in experiment [1] is 24%; in experiment [4] it was 85% (active). The figures for the inhibition in experiment [2] and in experiment [3] were -6% and 2%, respectively. Moreover, the result in experiment [5], in experiment [6], in experiment [7] and in experiment [8] was inactive.
Turning to `Cc1csc(-c2nc(NCCc3c(C)noc3C)ncc2-c2ccsc2)n1`, the values for the growth inhibition in experiment [1] and in experiment [4] were 82% (active) and 90% (active), respectively. The results for the inhibition in experiment [2] and in experiment [3] were 6% and -4%, respectively. The result in experiment [5], in experiment [6], in experiment [7] and in experiment [8] was inactive.
As to `COc1cc(NC(=O)Nc2cccc3ccccc23)c(OC)cc1Cl`, the growth inhibition in experiment [1] is 71% (active); in experiment [4], 97% (active). The results for the inhibition in experiment [2] and in experiment [3] were -12% and 3%, respectively. Moreover, the result in experiment [5], in experiment [6], in experiment [7] and in experiment [8] was inactive.
